PubChem BioAssay (NCI)
This is part of a sample that, as a whole, favours compounds with a hit. Of some 83,000 tested, about 20% had one in any assay.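 In brief: 96-well plates, 48 h treatment, single concentration, percent growth endpoint.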 Values without a mark were called inactive. Activity calls are given as the source filed them. Rule for the calls: active = growth percent below 10; inactive = the rest.

Experiments:
Experiment in all cases: NCI-60 one-dose screen, 48 h (100 = growth as untreated, 0 = no growth, -100 = all killed)
Conditions in all cases: 10 µM unless noted
NCI-H23 lung = tested on: NCI-H23 lung
NCI-H226 lung = tested on: NCI-H226 lung
NCI-H322M lung = tested on: NCI-H322M lung
HOP-62 NSCLC = tested on: HOP-62 NSCLC
HOP-92 NSCLC = tested on: HOP-92 NSCLC
NCI-H522 lung = tested on: NCI-H522 lung
A549/ATCC NSCLC = tested on: A549/ATCC NSCLC
786-0 renal = tested on: 786-0 renal
COLO 205 colon = tested on: COLO 205 colon
DU-145 prostate = tested on: DU-145 prostate
K-562 leukemia = tested on: K-562 leukemia
MALME-3M melanoma = tested on: MALME-3M melanoma
MDA-MB-231 breast = tested on: MDA-MB-231 breast
RXF 393 renal = tested on: RXF 393 renal
SF-268 CNS = tested on: SF-268 CNS
SF-295 CNS = tested on: SF-295 CNS
SF-539 CNS = tested on: SF-539 CNS
UACC-257 melanoma = tested on: UACC-257 melanoma
M14 melanoma = tested on: M14 melanoma

Structure (SMILES)	growth (NCI-H23 lung)	growth (NCI-H226 lung)	growth (NCI-H322M lung)	growth (HOP-62 NSCLC)	growth (HOP-92 NSCLC)	growth (NCI-H522 lung)	growth (A549/ATCC NSCLC)	growth (786-0 renal)	growth (COLO 205 colon)	growth (DU-145 prostate)	growth (K-562 leukemia)	growth (MALME-3M melanoma)	growth (MDA-MB-231 breast)	growth (RXF 393 renal)	growth (SF-268 CNS)	growth (SF-295 CNS)	growth (SF-539 CNS)	growth (UACC-257 melanoma)	growth (M14 melanoma)
C#C[C@@]1(O)[C@@H](CO)O[C@@H](n2cc(-c3ccco3)c3c(N)ncnc32)[C@@H]1O	78.6%	70.7%	69.5%	67.7%	30%	61.7%	68.5%	85.6%	46.4%	67.9%	86.1%	59.4%	102%	80.9%	83%	76.9%	46%	89.3%	69.9%
Sc1cccc2cccnc12	55.4%	55.7%	36.3%	36.7%	95.6%	-12.6% (active)	19.1%	31.5%	24.4%	27.1%	9% (active)	10.9%	33.8%	13.4%	34.1%	47.1%	53.8%	24.3%	-3.55% (active)
Nc1c(C(=O)Nc2cccc3ccccc23)sc2nc3c(cc12)COCC3	63.1%	98%	82.4%	39.9%	61.1%	–	50.9%	38.6%	58.7%	58.7%	17.5%	60.8%	53.3%	41.4%	56.5%	28.9%	30%	54.5%	35.7%
CC(C)NS(=O)(=O)c1cccc(-c2ccc3c4c(n(CCCN(C)C)c(=O)c3c2)-c2ccccc2C4=O)c1	98.6%	92.9%	104%	101%	114%	86.7%	83.5%	33.8%	98.9%	108%	-57.8% (active)	91.6%	83.8%	96.1%	103%	104%	90.7%	107%	104%
CC(=O)Nc1c(C(=O)Nc2ccccc2)sc2nc3c(cc12)C(OC(C)=O)CCC3 (stereo unspecified)	98%	92.9%	99%	97.1%	86.9%	74.4%	94.2%	71.7%	110%	105%	72.1%	89.7%	101%	62.1%	97.5%	32.4%	95.8%	64.8%	90.3%
CC(=O)c1cnc(-c2ccccc2)nc1CBr	87.7%	92.1%	102%	94.3%	58.7%	-23.4% (active)	99%	86.3%	36.9%	70.9%	3.21% (active)	55.8%	66.4%	60%	84.8%	97.8%	91.6%	95.3%	69.8%
COC(=O)/C=C1\SC(=Nc2ccc(C(F)(F)F)cc2)N(CCc2c[nH]c3ccccc23)C1=O	-4.71% (active)	-62.7% (active)	-11% (active)	-64.2% (active)	-48.7% (active)	-65% (active)	3.32% (active)	-74.1% (active)	-62.9% (active)	-65.4% (active)	-0.591% (active)	-89.6% (active)	-63.7% (active)	-70.2% (active)	-3.91% (active)	-81.4% (active)	-91.2% (active)	-50.3% (active)	-45.6% (active)
C#CC[C@@H]1C[C@]2(C)[C@H]3CC[C@@H]4[C@H]5[C@H](C(=C)C)CC[C@]5(C(=O)O)CC[C@@]4(C)[C@]3(C)CC[C@H]2C(C)(C)[C@H]1O	47.9%	29.1%	67.5%	59%	-6.27% (active)	61.8%	16.9%	-1.51% (active)	83.2%	57.4%	35.1%	53%	20.8%	6.63% (active)	66.5%	12.8%	53.8%	70.9%	60.3%
